The supplement of paper PMC10849652
The full data set covers some 8,800 targets. This sample favours those with a hit. About 0.5% of all pairs of compound and target were hits.

Experiments:
Experiment in all cases: log2 fold change, soluble protein after heating vs DMSO (PISA); higher = thermal stabilisation; K562 lysate, 10 uM; active = over 0.2 and 3.5 SD of the protein, either way, in both replicates (recomputed)
vemurafenib = compound: CCCS(=O)(=O)Nc1ccc(F)c(C(=O)c2c[nH]c3ncc(-c4ccc(Cl)cc4)cc23)c1F [vemurafenib]
How it was run: (§1)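 Soluble protein was defined as the supernatant remaining after 21,000xg for 90 min, following pooling of heated aliquots and adjustment to 0.5% NP-40 at 4°C. Before that, crude K562 extract at 1 mg/mL protein in PBS pH 7.4 with 1 mM MgCl2 was treated with 10 μM compound for 30 min and heated for 3 min across 48°C-58°C. Quantification used TMTpro 16plex LC-MS/MS with channel sums equalised, and values are log-two fold changes in thermal stability relative to solvent controls from duplicates.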

[1] = compound: CCCS(=O)(=O)Nc1ccc(F)c(C(=O)c2c[nH]c3ncc(Cl)cc23)c1F
How it was run: as §1

barasertib = compound: CCN(CCCOc1ccc2c(Nc3cc(CC(=O)Nc4cccc(F)c4)[nH]n3)ncnc2c1)CCOP(=O)(O)O [barasertib]
How it was run: as §1

[2] = compound: CC[C@@H]1C(=O)N(C)c2cnc(Nc3ccc(C(=O)NC4CCN(C)CC4)cc3OC)nc2N1C1CCCC1
How it was run: as §1

volasertib = compound: CC[C@@H]1C(=O)N(C)c2cnc(Nc3ccc(C(=O)N[C@H]4CC[C@H](N5CCN(CC6CC6)CC5)CC4)cc3OC)nc2N1C(C)C [volasertib]
How it was run: as §1

[3] = compound: CCn1c(C(=O)N(C2CC2)C2CC2)cc2c3c(ncn3C)c(Nc3cc(C)n(C)n3)nc21
How it was run: as §1

[4] = compound: CCn1cc(-c2ccnc3[nH]c(-c4cccc(CN(C)C)c4)cc23)c(-c2ccc(NC(=O)N(C)C)cc2)n1
How it was run: as §1

[5] = compound: CN1CCC(CNc2ccc3ncc(-c4cccc(OC(F)(F)F)c4)n3n2)CC1
How it was run: as §1

saracatinib = compound: CN1CCN(CCOc2cc(OC3CCOCC3)c3c(Nc4c(Cl)ccc5c4OCO5)ncnc3c2)CC1 [saracatinib]
How it was run: as §1

sotrastaurin = compound: CN1CCN(c2nc(C3=C(c4c[nH]c5ccccc45)C(=O)NC3=O)c3ccccc3n2)CC1 [sotrastaurin]
How it was run: as §1

Measured: log2 fold change

ENY2 (UniProt Q9NPA8)
inactive: vemurafenib -0.057 | [1] 0.016 | barasertib 0.072 | [2] -0.036 | volasertib 0.033 | [3] 0.048 | saracatinib -0.003 | sotrastaurin -0.003
active: [4] 0.886 | [5] -0.406

ERCC4 (UniProt Q92889)
inactive: vemurafenib 0.071 | [1] 0.01 | barasertib 0.163 | [2] 0.144 | volasertib -0.006 | [3] 0.004 | [4] -0.078 | [5] 0.114 | saracatinib 0.016 | sotrastaurin 0.047

FBLL1 (UniProt A6NHQ2)
active: [4] -0.307
inactive: vemurafenib 0.081 | [1] 0.019 | barasertib 0.107 | [2] 0.003 | volasertib -0.041 | [3] -0.014 | [5] 0.046 | saracatinib -0.075 | sotrastaurin 0.056

FXR2 (UniProt P51116)
UniProt P51116, sequence (P51116 whole entry, looked up): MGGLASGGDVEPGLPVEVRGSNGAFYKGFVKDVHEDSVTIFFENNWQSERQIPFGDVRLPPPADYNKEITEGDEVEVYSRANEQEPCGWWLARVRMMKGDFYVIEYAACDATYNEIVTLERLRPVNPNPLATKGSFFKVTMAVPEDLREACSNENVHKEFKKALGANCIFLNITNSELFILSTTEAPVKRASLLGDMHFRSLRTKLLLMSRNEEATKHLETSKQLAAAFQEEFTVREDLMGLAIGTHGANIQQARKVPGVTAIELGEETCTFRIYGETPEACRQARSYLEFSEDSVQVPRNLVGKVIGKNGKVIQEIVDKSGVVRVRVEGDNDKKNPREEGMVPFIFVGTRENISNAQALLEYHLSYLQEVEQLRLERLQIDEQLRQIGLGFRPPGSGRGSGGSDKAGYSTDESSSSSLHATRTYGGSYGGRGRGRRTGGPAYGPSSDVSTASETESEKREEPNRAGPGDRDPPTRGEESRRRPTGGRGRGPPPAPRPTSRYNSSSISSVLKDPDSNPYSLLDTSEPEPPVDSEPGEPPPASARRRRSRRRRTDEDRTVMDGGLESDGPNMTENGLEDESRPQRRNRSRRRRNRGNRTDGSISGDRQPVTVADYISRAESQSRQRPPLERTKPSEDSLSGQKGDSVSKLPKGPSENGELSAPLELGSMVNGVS
inactive: vemurafenib 0 | [1] 0.041 | barasertib -0.003 | [2] -0.021 | volasertib -0.028 | [3] 0.028 | [4] 0.007 | [5] -0.076 | saracatinib 0.034 | sotrastaurin -0.009

EEF1A1, A0A087WVQ9
inactive: vemurafenib 0.011 | [1] 0.047 | barasertib -0.069 | [2] 0.027 | volasertib -0.003 | [3] -0.026 | [4] -0.016 | [5] -0.12 | saracatinib 0.077 | sotrastaurin 0.013

FAM83A (UniProt Q86UY5)
UniProt Q86UY5, sequence (Q86UY5 whole entry, looked up): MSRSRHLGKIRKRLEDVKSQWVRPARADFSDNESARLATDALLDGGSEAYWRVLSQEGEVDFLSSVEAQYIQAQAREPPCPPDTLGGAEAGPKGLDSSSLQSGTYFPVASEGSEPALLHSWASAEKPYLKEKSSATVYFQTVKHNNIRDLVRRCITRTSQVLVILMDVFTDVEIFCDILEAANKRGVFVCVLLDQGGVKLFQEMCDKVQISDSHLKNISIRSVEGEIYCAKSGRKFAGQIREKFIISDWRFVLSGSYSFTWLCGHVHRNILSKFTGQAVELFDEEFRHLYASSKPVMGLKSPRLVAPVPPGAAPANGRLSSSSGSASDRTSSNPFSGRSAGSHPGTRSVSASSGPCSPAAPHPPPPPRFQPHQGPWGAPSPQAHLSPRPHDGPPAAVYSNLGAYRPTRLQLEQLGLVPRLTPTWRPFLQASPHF
inactive: vemurafenib 0.038 | [1] -0.002 | barasertib 0.035 | [2] -0.001 | volasertib 0.003 | [3] 0.05 | [4] 0.103 | [5] 0.06 | saracatinib 0.01 | sotrastaurin -0.049

EMP3 (UniProt P54852)
UniProt P54852, sequence (P54852 whole entry, looked up): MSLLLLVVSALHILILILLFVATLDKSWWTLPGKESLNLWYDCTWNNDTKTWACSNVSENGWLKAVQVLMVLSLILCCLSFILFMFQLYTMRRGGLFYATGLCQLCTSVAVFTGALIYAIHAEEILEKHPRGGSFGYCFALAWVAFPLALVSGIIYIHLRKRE
inactive: vemurafenib 0.022 | [1] -0.002 | barasertib 0.005 | [2] 0.066 | volasertib 0.124 | [3] -0.112 | saracatinib 0.049 | sotrastaurin -0.029
active: [4] -0.967 | [5] 0.365

FUBP3 (UniProt Q96I24)
inactive: vemurafenib -0.007 | [1] 0.019 | barasertib 0.048 | [2] 0.046 | volasertib -0.032 | [3] 0.042 | [4] 0.028 | [5] -0.012 | saracatinib 0.03 | sotrastaurin -0.077

GIGYF2 (UniProt Q6Y7W6)
inactive: vemurafenib -0.001 | [1] -0.017 | barasertib 0.049 | [2] 0.093 | volasertib -0.05 | [3] -0.001 | [4] 0.028 | [5] -0.055 | saracatinib 0.009 | sotrastaurin -0.001

DSN1 (UniProt Q9H410)
inactive: vemurafenib 0 | [1] 0.043 | barasertib 0.007 | [2] 0.034 | volasertib 0.001 | [3] 0.001 | [4] -0.017 | [5] 0.01 | saracatinib 0.034 | sotrastaurin 0.003

GBF1 (UniProt Q92538)
inactive: vemurafenib 0.023 | [1] 0.04 | barasertib 0.087 | [2] -0.004 | volasertib -0.05 | [3] 0.006 | [4] -0.011 | [5] -0.046 | saracatinib -0.011 | sotrastaurin 0.019

ERLIN2 (UniProt O94905)
UniProt O94905, sequence (O94905 whole entry, looked up): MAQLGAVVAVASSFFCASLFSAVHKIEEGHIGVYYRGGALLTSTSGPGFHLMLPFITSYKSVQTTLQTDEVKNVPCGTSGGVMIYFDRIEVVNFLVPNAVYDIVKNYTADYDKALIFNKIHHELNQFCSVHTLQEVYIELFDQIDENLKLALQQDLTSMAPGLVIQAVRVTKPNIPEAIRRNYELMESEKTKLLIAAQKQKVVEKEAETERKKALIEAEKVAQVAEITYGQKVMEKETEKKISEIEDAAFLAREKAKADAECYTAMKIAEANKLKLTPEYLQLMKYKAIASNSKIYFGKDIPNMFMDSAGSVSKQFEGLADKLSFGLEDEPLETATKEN
inactive: vemurafenib -0.003 | [1] 0.012 | barasertib 0.021 | [2] 0.05 | volasertib -0.029 | [3] 0.012 | [5] -0.135 | saracatinib 0.008 | sotrastaurin -0.008
active: [4] 0.384

FPGT (UniProt O14772)
active: [4] 0.415
inactive: vemurafenib -0.008 | [1] 0.011 | barasertib 0.048 | [2] -0.064 | volasertib -0.018 | [3] 0.008 | [5] -0.054 | saracatinib 0.017 | sotrastaurin -0.001

ERLIN1 (UniProt O75477)
inactive: vemurafenib 0.01 | [1] 0.013 | barasertib 0.008 | [2] -0.037 | volasertib -0.029 | [3] 0.033 | [4] 1.01 | [5] -0.059 | saracatinib 0.041 | sotrastaurin -0.023

ERBIN isoform 8 (UniProt Q96RT1)
inactive: vemurafenib 0.038 | [1] 0.015 | barasertib -0.004 | [2] 0.068 | volasertib -0.013 | [4] -0.028 | [5] 0.1 | saracatinib -0.001 | sotrastaurin 0.032
active: [3] 0.338

EP300 (UniProt Q09472)
UniProt Q09472, sequence (Q09472 whole entry, looked up): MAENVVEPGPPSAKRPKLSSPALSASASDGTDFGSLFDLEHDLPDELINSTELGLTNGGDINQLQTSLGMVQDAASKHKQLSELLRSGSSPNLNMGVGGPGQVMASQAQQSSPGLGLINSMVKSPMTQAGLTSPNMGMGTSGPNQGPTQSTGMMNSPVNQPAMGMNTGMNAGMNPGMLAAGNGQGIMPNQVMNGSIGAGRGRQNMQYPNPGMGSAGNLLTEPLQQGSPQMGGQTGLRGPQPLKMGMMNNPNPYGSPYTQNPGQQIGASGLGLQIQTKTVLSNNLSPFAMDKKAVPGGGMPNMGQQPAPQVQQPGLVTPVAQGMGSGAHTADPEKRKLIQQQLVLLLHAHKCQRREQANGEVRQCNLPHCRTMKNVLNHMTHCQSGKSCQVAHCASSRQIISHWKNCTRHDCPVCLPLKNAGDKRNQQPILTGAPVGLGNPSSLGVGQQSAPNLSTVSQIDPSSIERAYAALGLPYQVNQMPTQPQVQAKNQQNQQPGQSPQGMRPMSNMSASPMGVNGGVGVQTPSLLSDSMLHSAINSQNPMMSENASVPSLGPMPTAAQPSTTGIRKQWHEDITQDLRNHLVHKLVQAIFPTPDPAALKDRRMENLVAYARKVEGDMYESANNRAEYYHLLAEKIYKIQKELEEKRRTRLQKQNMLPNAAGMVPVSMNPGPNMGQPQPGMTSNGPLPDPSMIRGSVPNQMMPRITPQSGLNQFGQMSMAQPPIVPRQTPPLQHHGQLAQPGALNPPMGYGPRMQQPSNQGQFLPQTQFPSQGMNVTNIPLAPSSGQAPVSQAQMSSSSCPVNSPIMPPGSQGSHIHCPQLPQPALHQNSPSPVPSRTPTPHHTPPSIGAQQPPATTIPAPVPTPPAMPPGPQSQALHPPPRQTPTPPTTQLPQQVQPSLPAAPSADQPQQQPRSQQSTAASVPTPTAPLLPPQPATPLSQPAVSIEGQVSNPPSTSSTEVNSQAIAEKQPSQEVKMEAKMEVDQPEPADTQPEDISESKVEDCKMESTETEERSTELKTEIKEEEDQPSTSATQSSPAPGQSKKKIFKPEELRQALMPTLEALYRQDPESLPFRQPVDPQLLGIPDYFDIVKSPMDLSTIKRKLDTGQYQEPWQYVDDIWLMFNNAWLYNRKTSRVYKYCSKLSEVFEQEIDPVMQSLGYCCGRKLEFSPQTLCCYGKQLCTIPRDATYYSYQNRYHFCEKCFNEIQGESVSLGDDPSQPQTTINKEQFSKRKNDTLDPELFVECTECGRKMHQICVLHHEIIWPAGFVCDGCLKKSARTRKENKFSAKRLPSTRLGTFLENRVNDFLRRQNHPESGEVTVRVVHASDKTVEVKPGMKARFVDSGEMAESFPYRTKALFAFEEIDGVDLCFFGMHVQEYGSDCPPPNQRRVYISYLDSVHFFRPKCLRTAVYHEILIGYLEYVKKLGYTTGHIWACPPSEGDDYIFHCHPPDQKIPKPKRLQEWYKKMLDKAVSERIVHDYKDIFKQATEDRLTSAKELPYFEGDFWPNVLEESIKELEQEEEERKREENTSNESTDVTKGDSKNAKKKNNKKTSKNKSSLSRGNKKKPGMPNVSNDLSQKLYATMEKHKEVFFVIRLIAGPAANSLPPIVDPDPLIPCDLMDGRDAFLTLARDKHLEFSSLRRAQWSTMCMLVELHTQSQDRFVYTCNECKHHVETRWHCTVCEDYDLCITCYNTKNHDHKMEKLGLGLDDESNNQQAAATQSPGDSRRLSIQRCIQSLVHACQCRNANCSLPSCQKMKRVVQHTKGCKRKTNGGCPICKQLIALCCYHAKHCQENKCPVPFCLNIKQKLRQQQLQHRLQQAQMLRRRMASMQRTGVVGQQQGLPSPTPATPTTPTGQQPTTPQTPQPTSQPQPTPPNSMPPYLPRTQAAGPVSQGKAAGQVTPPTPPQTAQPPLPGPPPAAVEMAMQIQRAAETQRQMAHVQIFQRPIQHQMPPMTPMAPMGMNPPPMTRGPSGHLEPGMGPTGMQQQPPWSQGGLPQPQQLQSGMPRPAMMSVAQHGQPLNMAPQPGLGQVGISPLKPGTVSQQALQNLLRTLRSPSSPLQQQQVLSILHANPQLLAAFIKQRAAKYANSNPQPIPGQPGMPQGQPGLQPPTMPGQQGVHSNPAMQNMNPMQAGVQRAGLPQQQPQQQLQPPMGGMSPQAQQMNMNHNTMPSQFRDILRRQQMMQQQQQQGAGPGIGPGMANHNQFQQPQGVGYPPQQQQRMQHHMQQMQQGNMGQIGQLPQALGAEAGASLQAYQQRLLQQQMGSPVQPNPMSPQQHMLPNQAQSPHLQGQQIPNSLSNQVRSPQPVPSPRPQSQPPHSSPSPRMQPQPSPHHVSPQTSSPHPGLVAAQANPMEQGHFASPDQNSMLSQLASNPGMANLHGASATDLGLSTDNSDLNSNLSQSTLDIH
inactive: vemurafenib -0.018 | [1] -0.01 | barasertib 0.007 | [2] -0.006 | volasertib -0.042 | [3] -0.009 | [4] -0.151 | [5] 0.058 | saracatinib 0.027 | sotrastaurin -0.022

GALNT2 (UniProt Q10471)
inactive: vemurafenib 0.013 | [1] 0.014 | barasertib 0.003 | [2] -0.014 | volasertib 0.002 | [3] 0.042 | [4] 0.065 | [5] 0.035 | saracatinib -0.004 | sotrastaurin 0.016

EFCAB14 (UniProt O75071)
inactive: vemurafenib 0.022 | [1] 0.001 | barasertib -0.01 | [2] 0.039 | volasertib 0.008 | [3] -0.042 | [4] -0.058 | [5] 0.047 | saracatinib 0.023 | sotrastaurin 0.005

ESRRA (UniProt P11474)
UniProt P11474, sequence (P11474 whole entry, looked up): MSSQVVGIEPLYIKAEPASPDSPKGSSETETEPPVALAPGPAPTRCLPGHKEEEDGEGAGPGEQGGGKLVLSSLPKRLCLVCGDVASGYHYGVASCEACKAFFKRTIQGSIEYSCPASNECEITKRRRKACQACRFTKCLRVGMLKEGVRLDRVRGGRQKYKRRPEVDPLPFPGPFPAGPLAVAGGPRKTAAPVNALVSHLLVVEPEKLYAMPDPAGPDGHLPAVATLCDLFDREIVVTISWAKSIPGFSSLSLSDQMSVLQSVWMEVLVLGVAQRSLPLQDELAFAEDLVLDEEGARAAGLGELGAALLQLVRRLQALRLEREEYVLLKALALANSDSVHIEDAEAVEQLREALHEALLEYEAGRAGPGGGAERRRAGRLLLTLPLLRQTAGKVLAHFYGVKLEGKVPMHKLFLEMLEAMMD
inactive: vemurafenib 0.058 | [1] 0.005 | barasertib 0.041 | [2] 0.03 | volasertib -0.075 | [3] -0.039 | [5] -0.283 | saracatinib -0.055 | sotrastaurin 0.053
active: [4] 0.569

FKBP8 isoform 2 (UniProt Q14318)
inactive: vemurafenib -0.037 | [1] -0.01 | barasertib 0.366 | [2] -0.045 | volasertib 0.005 | [3] -0.029 | [4] 0.033 | [5] -0.084 | saracatinib -0.022 | sotrastaurin 0.006

GGT7 (UniProt Q9UJ14)
inactive: vemurafenib 0.003 | [1] 0.029 | barasertib 0.007 | [2] 0.037 | volasertib -0.014 | [3] -0.014 | [4] -0.003 | [5] 0.027 | saracatinib 0.097 | sotrastaurin 0.032

FREM2 (UniProt Q5SZK8)
inactive: vemurafenib 0.003 | [1] -0.082 | barasertib 0.136 | [2] -0.072 | volasertib 0.026 | [3] 0.014 | [4] -0.366 | [5] 0.151 | saracatinib 0.051 | sotrastaurin 0.056

FASTKD5 (UniProt Q7L8L6)
inactive: vemurafenib -0.003 | [1] 0.008 | barasertib -0.047 | [2] 0.073 | volasertib -0.065 | [3] 0.028 | [4] 0.082 | [5] -0.245 | saracatinib 0.043 | sotrastaurin -0.026

FBXO9 (UniProt Q9UK97)
inactive: vemurafenib -0.025 | [1] 0.007 | barasertib 0.116 | [2] 0.135 | volasertib -0.012 | [3] -0.015 | [4] 0.049 | [5] -0.083 | saracatinib -0.013 | sotrastaurin 0.021

ELAVL1 isoform 2 (UniProt Q15717)
inactive: vemurafenib 0.035 | [1] 0.024 | barasertib -0.013 | [2] -0.03 | volasertib -0.029 | [3] 0.035 | [4] 0.013 | [5] -0.083 | saracatinib -0.001 | sotrastaurin 0.024

G6PD isoform 2 (UniProt P11413)
UniProt P11413, sequence (P11413 whole entry, looked up): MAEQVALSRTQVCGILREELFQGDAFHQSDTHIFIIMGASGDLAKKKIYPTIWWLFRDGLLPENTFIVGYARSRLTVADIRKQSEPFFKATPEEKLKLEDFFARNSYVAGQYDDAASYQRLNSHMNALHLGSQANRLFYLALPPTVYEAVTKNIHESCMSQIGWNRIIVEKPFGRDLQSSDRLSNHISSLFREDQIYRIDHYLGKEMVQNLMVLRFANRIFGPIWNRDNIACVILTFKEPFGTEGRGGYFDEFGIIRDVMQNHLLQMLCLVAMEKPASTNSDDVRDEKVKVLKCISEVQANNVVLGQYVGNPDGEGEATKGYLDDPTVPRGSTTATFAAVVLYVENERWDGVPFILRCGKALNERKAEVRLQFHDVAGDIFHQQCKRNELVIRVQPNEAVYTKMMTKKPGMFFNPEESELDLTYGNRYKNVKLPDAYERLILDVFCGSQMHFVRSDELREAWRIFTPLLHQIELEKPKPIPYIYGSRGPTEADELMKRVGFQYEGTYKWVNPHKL
inactive: vemurafenib 0.003 | [1] 0.008 | barasertib -0.029 | [2] -0.02 | volasertib -0.061 | [3] 0.016 | [4] 0.063 | [5] -0.04 | saracatinib 0.032 | sotrastaurin -0.017

GAPVD1 isoform 6 (UniProt Q14C86)
inactive: vemurafenib 0.011 | [1] 0.006 | barasertib 0.01 | [2] -0.077 | volasertib -0.036 | [3] 0.027 | [4] 0.046 | [5] -0.083 | saracatinib 0.014 | sotrastaurin 0.012

EIF2B4 (UniProt Q9UI10)
inactive: vemurafenib -0.064 | [1] 0.026 | barasertib 0.006 | [2] 0.04 | volasertib -0.032 | [3] 0.048 | saracatinib 0.042 | sotrastaurin 0.047

GART (UniProt P22102)
inactive: vemurafenib 0.007 | [1] 0.001 | barasertib 0.028 | [2] -0.066 | volasertib -0.054 | [3] 0.038 | [4] 0.124 | [5] -0.013 | saracatinib 0.011 | sotrastaurin -0.023

ECI2 (UniProt O75521)
inactive: vemurafenib 0.071 | [1] 0.013 | barasertib 0.007 | [2] 0.059 | volasertib -0.013 | [3] 0.004 | [4] -0.021 | [5] -0.017 | saracatinib -0.003 | sotrastaurin -0.045
